Reference: PubChem BioAssay (Tox21)
Records with an inconclusive call do not appear. Active and inactive are the calls of the source. Unless noted, calls come from the whole dose curve; as a rule, active = well fitted curve in the direction sought with a large enough effect in the repeat runs; inconclusive = weak or mixed curves; inactive = no such curve, though single readings can be large; an effect the other way counts as inactive or inconclusive.

Experiments:
[1] = qHTS assay to identify small molecule antagonists of the estrogen related receptor (ERR) signaling pathway from Tox21 library - cell viability counter screen (AID 1224834); note: nearly all actives have a fitted effect of over 30% in size; note: potency is the fitted concentration of half-maximal effect
Summary of the method: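 Fluorescence from CellTiter-Fluor gives the viability read-out, taken 30 min after reagent addition. Before that, ERR cells seeded 6 h earlier were incubated with compounds for 17.5 h at 37 C.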

[2] = molecular target: Luciferin 4-monooxygenase (Photinus pyralis) (UniProt P08659); assay: qHTS assay to identify small molecule inhibitors of firefly luciferase (AID 1224835); note: nearly all actives have a fitted effect of over 25% in size; note: potency is the fitted concentration of half-maximal effect
Summary of the method: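 Biochemical qHTS: compounds run as interplate titrations against purified firefly enzyme, with D-luciferin and ATP each at its KM concentration. Light output recorded by CCD imaging.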

[3] = qHTS assay to identify small molecule antagonists of the constitutive androstane receptor (CAR) signaling pathway - cell viability counter screen (AID 1224837); note: nearly all actives have a fitted effect of over 45% in size; note: potency is the fitted concentration of half-maximal effect
Summary of the method: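 HepG2-CYP2B6-hCAR cells, 2500/well, 4 hr pre-incubation; compound titration, 15 conc.; CITCO 50 nM final; 23 hr, 37 C/5% CO2; CellTiter-Fluor, fluorescence intensity.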

[4] = molecular target: Nuclear receptor subfamily 1 group I member 3 (Homo sapiens) (UniProt Q14994); assay: qHTS assay to identify small molecule antagonists of the constitutive androstane receptor (CAR) signaling pathway (AID 1224838);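 note: HepG2 cells stably expressing hCAR with CYP2B6 luciferase reporter stimulated by CITCO; nearly all actives have a fitted effect of over 40% in size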; note: potency is the fitted concentration of half-maximal effect
Summary of the method: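 HepG2-CYP2B6-hCAR cells; 4 h pre-incubation; cpd (15 conc) + CITCO 50 nM final; 24 h, 37 C/5% CO2; ONE-Glo, luminescence.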

[5] = molecular target: Nuclear receptor subfamily 1 group I member 3 (Homo sapiens) (UniProt Q14994); assay: qHTS assay to identify small molecule agonists of the constitutive androstane receptor (CAR) signaling pathway (AID 1224839); note: nearly all actives have a fitted effect of over 15% in size; note: potency is the fitted concentration of half-maximal effect;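 for activation: HepG2 cells stably carrying human CAR and a CYP2B6 luciferase reporter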
Summary of the method: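 Compounds tested at 15 concentrations on HepG2 cells stably harbouring hCAR and CYP2B6-2.2kb reporter constructs, co-treated with PK11195 (0.75 uM final), 24 h at 37 C; luminescent reporter signal quantified.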

[6] = qHTS assay to identify small molecule antagonists of the estrogen related receptor signaling pathway with the pleiotropic PPARgamma coactivator (PGC) from Tox21 10K library - cell viability counter screen (AID 1224840; active = well fitted cell-killing curve with a large enough effect in the repeat runs, not every such curve was filed as active; note: nearly all actives have a fitted effect of over 40% in size; note: potency is the fitted concentration of half-maximal effect)
Summary of the method: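 PGC/ERR cells, 2,000/well; 6 h pre-incubation 37 C/5% CO2; cpd in DMSO via pin tool; 17.5 h 37 C; CellTiter-Fluor, 30 min; fluorescence.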

[7] = qHTS assay to identify small molecule agonists of the estrogen related receptor signaling pathway with the pleiotropic PPARgamma coactivator (PGC) from Tox21 10K library (AID 1224842); note: nearly all actives have a fitted effect of over 15% in size
Summary of the method: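 PGC/ERR reporter cell line, 2,000 cells per well, incubated 6 h at 37 C before 23 nL compound in DMSO was added. After 18 h at 37 C, One-Glo luminescence read following 30 min at room temperature.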

[8] = qHTS assay to identify small molecule agonists of the hypoxia (HIF-1) signaling pathway - cell viability counter screen (AID 1224844; calls by dose curve; note: nearly all actives have a fitted effect of over 50% in size; note: potency is the fitted concentration of half-maximal effect)
Summary of the method: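 ME-180 HRE-bla cells, 2,000/well, 0.5% dialyzed FBS; 5 hr settle, 17 hr compound at 37C/5% CO2; CCF4-AM reporter read first, then CellTiter-Glo luminescence after 30 min RT.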

[9] = qHTS assay to identify small molecule agonists of H2AX (AID 1224845; active = well fitted activation curve with a large enough effect in the signal ratio in the repeat runs, not every such curve was filed as active; the % refers to the signal ratio)
Summary of the method: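 Wild-type CHO-K1 cells, plated overnight, exposed 3hr at 37C to 15 concentrations (0.76% DMSO final). Lysed, then HTRF anti-pH2AX (S139) cryptate and anti-H2AX-d2 antibodies, 24 hr room temperature; 665/620 nm emission read.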

[10] = qHTS assay to identify small molecule agonists of H2AX - cell viability counter screen (AID 1224847; calls by dose curve; note: nearly all actives have a fitted effect of over 30% in size; note: potency is the fitted concentration of half-maximal effect; for activity change, negative = cytotoxicity: top concentration of the series differs between compounds)
Summary of the method: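 Compounds tested at 15 concentrations were incubated 3 hr at 37C with wild-type CHO-K1 cells; cellular ATP-based luminescence (CellTiter-Glo) indicated viability.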

[11] = qHTS assay to identify small molecule agonists of the estrogen related receptor (ERR) signaling pathway from Tox21 library (AID 1224849; calls by dose curve; note: nearly all actives have a fitted effect of over 15% in size); conditions: ERR reporter cell line, ONE-Glo luciferase, 18 h; at 92.4 µM (top of the series) unless noted
Summary of the method: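 ERR cells, 6 h pre-incubation 37 C/5% CO2; cpd in DMSO pinned; 18 h 37 C; ONE-Glo added, 30 min RT; luminescence read. Agonist mode, qHTS.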

[12] = qHTS RealTime-Glo MT Cell Viability Assay in HepG2 cells - 24 hour (AID 1224867); note: nearly all actives have a fitted effect of over 50% in size
Summary of the method: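 Viability was tracked continuously by NanoLuc luminescence from prosubstrate reduced by living HepG2 cells, at successive time points over 40 h of compound exposure. Cells with reagent were preincubated 5 h at 37 °C before compound addition.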

[13] = qHTS RealTime-Glo MT Cell Viability Assay in HEK293 cells - 32 hour (AID 1224868); note: nearly all actives have a fitted effect of over 50% in size; note: potency is the fitted concentration of half-maximal effect; for activity change, negative = cytotoxic: top concentration of the series differs between compounds
Summary of the method: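 Viability tracked continuously by luminescence as live cells reduce a prosubstrate for NanoLuc; HEK293 cells preincubated 5 h, compound-treated at 37 C, and read at 0, 8, 16, 24, 32 and 40 h.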

[14] = A CellTox Green Cytotoxicity Assay to monitor cytotoxicity in HEK293 cells - 0 hour (AID 1224869); note: nearly all actives have a fitted effect of over 50% in size
Summary of the method: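 Nonlytic real-time cytotoxicity: HEK293 + CellTox Green reagent plated, 5 h preincubation, pintool compound addition (23 nL in DMSO), 37 C for 40 h, fluorescence measured at successive time points.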

[15] = qHTS RealTime-Glo MT Cell Viability Assay in HepG2 cells - 40 hour (AID 1224870); note: nearly all actives have a fitted effect of over 50% in size
Summary of the method: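 HepG2 cells (600/well) mixed with RealTime-Glo MT reagent, settled 5 h at 37 C/5% CO2 before compound addition. Nonlytic NanoLuc luminescence from viable-cell prosubstrate reduction read repeatedly during 40 h treatment at 37 C.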

[16] = qHTS assay to identify small molecule agonists of the hypoxia (HIF-1) signaling pathway (AID 1224846; active = well fitted activation curve with a large enough effect in the signal ratio in the repeat runs, not every such curve was filed as active; the % refers to the signal ratio)
Summary of the method: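 Cell line: CellSensor HRE-bla ME-180; 2,000 cells/well; 0.5% dialyzed FBS; 5 h preincubation; DMSO compound pin transfer; 17 h, 37C, 5% CO2; CCF4-AM added; bla FRET signal scored for activation.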

[17] = qHTS assay to identify small molecule antagonists of the estrogen related receptor signaling pathway with the pleiotropic PPARgamma coactivator (PGC) from Tox21 10K library (AID 1224841; call rule not given here; note: potency is the fitted concentration of half-maximal effect)
Summary of the method: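 PGC/ERR cell line, 2,000 cells/well; 6 h pre-incubation 37 C/5% CO2; compounds (DMSO) pinned in; 18 h, 37 C; One-Glo, 30 min RT; luminescence.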

[18] = molecular target: Thyrotropin receptor (Homo sapiens) (UniProt P16473); assay: qHTS assay to identify small molecule agonists of the thyroid stimulating hormone receptor (TSHR) signaling pathway (AID 1224843; calls by dose curve; note: nearly all actives have a fitted effect of over 45% in size)
Summary of the method: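 Steps: seed 800 TSHR-HEK293 cells per well; add test compound and hold 30 min at ambient temperature; dispense cAMP-d2 then anti-cAMP cryptate; incubate 1 h at ambient; measure fluorescence intensity.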

[19] = qHTS assay to identify small molecule antagonists of the estrogen related receptor (ERR) signaling pathway from Tox21 library (AID 1224848); note: nearly all actives have a fitted effect of over 50% in size; note: potency is the fitted concentration of half-maximal effect
Summary of the method: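 Luminescent reporter read-out (ONE-Glo) from NTP's ERR cell line after 18 h treatment at 37 C with DMSO-dissolved Tox21 compounds; cells pre-plated 6 h beforehand at 2,000 per well.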

[20] = qHTS assay to identify small molecule agonists of the constitutive androstane receptor (CAR) signaling pathway - cell viability counter screen (AID 1224836); note: nearly all actives have a fitted effect of over 45% in size; note: potency is the fitted concentration of half-maximal effect
Summary of the method: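 23 h treatment, 37 C, 5% CO2. Cell line: HepG2 stably expressing hCAR with a CYP2B6-2.2kb construct. Co-treatment: PK11195, 0.75 uM final. Read-out: CellTiter-Fluor fluorescence intensity.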
% is set by controls: 0 for no effect and ±100 for the full control effect.

Nuclear receptor subfamily 1 group I member 3 (Homo sapiens), sequence (Q14994 whole entry, looked up): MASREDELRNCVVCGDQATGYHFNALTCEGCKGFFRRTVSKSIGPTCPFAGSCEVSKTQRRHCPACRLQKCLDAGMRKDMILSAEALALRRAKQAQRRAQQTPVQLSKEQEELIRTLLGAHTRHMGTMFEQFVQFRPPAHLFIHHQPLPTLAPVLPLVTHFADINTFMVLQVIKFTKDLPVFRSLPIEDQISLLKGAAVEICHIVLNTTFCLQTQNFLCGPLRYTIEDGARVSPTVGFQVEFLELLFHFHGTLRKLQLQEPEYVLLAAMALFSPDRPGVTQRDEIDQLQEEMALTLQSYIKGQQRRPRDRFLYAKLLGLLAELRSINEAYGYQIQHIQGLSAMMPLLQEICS
Luciferin 4-monooxygenase (Photinus pyralis), sequence (P08659 whole entry, looked up): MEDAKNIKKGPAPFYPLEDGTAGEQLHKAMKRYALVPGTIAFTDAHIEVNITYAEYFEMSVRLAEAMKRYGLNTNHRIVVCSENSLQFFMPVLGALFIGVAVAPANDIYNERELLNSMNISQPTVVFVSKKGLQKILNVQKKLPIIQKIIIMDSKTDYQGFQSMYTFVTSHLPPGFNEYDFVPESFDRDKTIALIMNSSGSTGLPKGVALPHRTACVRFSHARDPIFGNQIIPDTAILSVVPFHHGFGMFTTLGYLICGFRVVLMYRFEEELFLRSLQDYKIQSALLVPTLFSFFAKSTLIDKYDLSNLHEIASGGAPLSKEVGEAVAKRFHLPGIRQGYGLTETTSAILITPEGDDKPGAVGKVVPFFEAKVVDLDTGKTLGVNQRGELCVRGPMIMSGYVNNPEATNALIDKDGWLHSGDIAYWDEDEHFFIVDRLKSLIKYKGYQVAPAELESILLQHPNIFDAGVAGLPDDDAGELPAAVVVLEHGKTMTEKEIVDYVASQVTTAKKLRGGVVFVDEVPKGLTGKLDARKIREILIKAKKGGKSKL
Thyrotropin receptor (Homo sapiens), sequence (P16473 whole entry, looked up): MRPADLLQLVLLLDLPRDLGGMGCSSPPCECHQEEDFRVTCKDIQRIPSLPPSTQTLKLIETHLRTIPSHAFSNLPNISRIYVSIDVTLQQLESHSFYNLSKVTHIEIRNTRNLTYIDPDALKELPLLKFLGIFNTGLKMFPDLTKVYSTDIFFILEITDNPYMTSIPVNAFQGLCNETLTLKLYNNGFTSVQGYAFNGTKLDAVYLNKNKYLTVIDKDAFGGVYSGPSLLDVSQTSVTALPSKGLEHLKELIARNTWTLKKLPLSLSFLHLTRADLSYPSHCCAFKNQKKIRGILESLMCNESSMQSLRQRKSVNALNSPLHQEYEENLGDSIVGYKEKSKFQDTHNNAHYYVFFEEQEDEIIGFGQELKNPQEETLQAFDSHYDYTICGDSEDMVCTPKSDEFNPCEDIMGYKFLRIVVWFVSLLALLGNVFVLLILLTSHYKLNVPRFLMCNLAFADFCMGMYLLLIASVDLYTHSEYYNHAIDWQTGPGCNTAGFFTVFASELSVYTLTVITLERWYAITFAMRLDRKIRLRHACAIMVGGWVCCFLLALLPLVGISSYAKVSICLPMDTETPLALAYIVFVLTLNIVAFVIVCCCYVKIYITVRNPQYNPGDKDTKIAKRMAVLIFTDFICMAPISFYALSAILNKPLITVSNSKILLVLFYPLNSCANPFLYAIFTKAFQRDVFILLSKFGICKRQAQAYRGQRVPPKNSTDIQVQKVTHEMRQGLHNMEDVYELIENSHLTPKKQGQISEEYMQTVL

Cc1nc2ccccn2c(=O)c1CCN1CCC(C(=O)c2ccc(F)cc2)CC1
inactive: Potency [1] | Potency [2] | Potency [3] | Potency [4] | Potency [5] | Potency [6] | Potency [7] | Potency [8] | Potency [9] | Potency [10] | activity change, positive = activation [11] -25.4% [at 42.5 µM] | Potency [12] | Potency [14] | Potency [15]
active: Potency [13] 7.56 µM

CC(C)CCCCCCOC(=O)CCCCC(=O)OCCCCCCC(C)C
inactive: Potency [1] | Potency [2] | Potency [3] | Potency [8] | Potency [9] | outcome [16] | Potency [10] | Potency [12] | Potency [13] | Potency [14] | Potency [15]

CC(COc1ccc(C(C)(C)C)cc1)OS(=O)OCCCl (centres undefined)
active: Potency [1] 0.488 µM | Potency [3] 0.274 µM | Potency [4] 1.73 µM | Potency [6] 0.614 µM | Potency [17] 1.23 µM | Potency [8] 1.75 µM | Potency [19] 0.614 µM
inactive: Potency [2] | Potency [5] | Potency [7] | Potency [18] | outcome [16] | Potency [10] | activity change, positive = activation [11] -72.8% | Potency [12] | Potency [14] | Potency [15]

CC(C)(C)CC(C)(C)c1ccc(OCCO)cc1
inactive: Potency [2] | Potency [7] | Potency [8] | activity change, positive = activation [11] -58.8% | Potency [12] | Potency [14] | Potency [15]
active: Potency [1] 48.3 µM | Potency [20] 48.3 µM | Potency [3] 43 µM | Potency [17] 19.2 µM | Potency [10] 100 µM | Potency [19] 3.83 µM | Potency [13] 5.46 µM

O=Cc1c(Cl)cccc1Cl
inactive: Potency [1] | Potency [2] | Potency [3] | Potency [4] | Potency [5] | Potency [6] | Potency [7] | Potency [18] | Potency [8] | outcome [16] | Potency [10] | Potency [19] | activity change, positive = activation [11] 3.9% | Potency [12] | Potency [13] | Potency [14] | Potency [15]

Cc1ccc(S)cc1
inactive: Potency [1] | Potency [2] | Potency [3] | Potency [4] | Potency [5] | Potency [6] | Potency [18] | Potency [8] | outcome [16] | Potency [10] | Potency [12] | Potency [13] | Potency [14] | Potency [15]

CC(=O)Nc1ccccc1C
inactive: Potency [1] | Potency [2] | Potency [3] | Potency [5] | Potency [6] | Potency [7] | Potency [18] | Potency [8] | Potency [9] | outcome [16] | Potency [10] | Potency [19] | activity change, positive = activation [11] -0.329% | Potency [12] | Potency [13] | Potency [14] | Potency [15]

CC1=C(/C=C/C(C)=C\C=C\C(C)=C\C(=O)O)C(C)(C)CCC1
inactive: Potency [20] | Potency [4] | Potency [10] | Potency [13] | Potency [14] | Potency [15]
active: Potency [1] 54.5 µM | Potency [2] 39.9 µM | Potency [5] 24.3 µM | Potency [8] 49 µM

CCCCCCCC/C=C\CCCCCCCC(=O)OC(CO)CO
inactive: Potency [1] | Potency [2] | Potency [3] | Potency [4] | Potency [5] | Potency [6] | Potency [8] | outcome [16] | Potency [10] | Potency [12] | Potency [13] | Potency [15]

Cc1nc2ccccc2s1
inactive: Potency [1] | Potency [2] | Potency [3] | Potency [4] | Potency [5] | Potency [6] | Potency [7] | Potency [18] | Potency [8] | Potency [9] | outcome [16] | Potency [10] | Potency [19] | activity change, positive = activation [11] 1.14% | Potency [12] | Potency [13] | Potency [15]

O=C(O)Cc1ccc(-c2ccccc2)cc1
inactive: Potency [1] | Potency [2] | Potency [3] | Potency [4] | Potency [5] | Potency [17] | Potency [7] | Potency [18] | Potency [8] | Potency [10] | Potency [19] | activity change, positive = activation [11] 1.1% [at 42.5 µM] | Potency [12] | Potency [13] | Potency [14] | Potency [15]

CC1CN(c2cc3c(cc2F)c(=O)c(C(=O)O)cn3-c2ccc(F)cc2F)CCN1 (centres undefined)
inactive: viability change, negative = cytotoxic [1] 4.3% [at 8.39 µM] | activity change, negative = inhibition [2] 1.15% [at 10.5 µM] | activity change, negative = cytotoxicity [3] 6.26% [at 8.39 µM] | activity, negative = inhibition [4] 9.29% [at 8.39 µM] | activation [5] -1.5% [at 8.39 µM] | viability change, negative = cytotoxic [6] 0.948% [at 8.39 µM] | activation [18] -2.32% [at 8.39 µM] | activity change, negative = cytotoxicity [8] 5.19% [at 6.97 µM] | activation [16] 0.362% [at 7.01 µM] | activity change, negative = cytotoxicity [10] 1.23% [at 14 µM] | activity change, negative = cytotoxicity [12] 4.21% [at 6.97 µM] | activity change, negative = cytotoxic [13] 5.72% [at 6.97 µM] | activity change, negative = cytotoxic [15] 3.59% [at 6.97 µM]

CCCCC(CC)COC(=O)COc1ccc(Cl)cc1C (centres undefined)
inactive: Potency [1] | Potency [2] | Potency [3] | Potency [4] | Potency [5] | Potency [6] | Potency [18] | Potency [8] | Potency [9] | outcome [16] | Potency [10] | Potency [12] | Potency [13] | Potency [14] | Potency [15]

CCCCC/C(=C\c1ccccc1)CO
inactive: Potency [1] | Potency [2] | Potency [3] | Potency [4] | Potency [6] | Potency [18] | outcome [16] | Potency [12] | Potency [13] | Potency [14] | Potency [15]
active: Potency [10] 112 µM

CCOC(=O)/C=C/C(=O)O
inactive: Potency [1] | Potency [2] | Potency [3] | Potency [4] | Potency [6] | Potency [18] | Potency [8] | Potency [9] | outcome [16] | Potency [10] | Potency [12] | Potency [13] | Potency [14] | Potency [15]
